# Reference: PubChem BioAssay (NCI)
# Compounds without any hit were thinned out: in the full panel of roughly 83,000, 20% have a hit.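 How to read the values: 0–100, growth inhibition (40 = 60% inhibited); 0, no net growth; -100 to 0, cell death (-40 = 40% of starting cells died; -100 = all dead).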 A number with no mark means an inactive call. Calls of active or inactive are those of the source. The calls were made as follows: active = growth percent below 10; inactive = the rest.
# Test system: SW-620 colon
# Assay: NCI-60 one-dose screen, 48 h (100 = growth as untreated, 0 = no growth, -100 = all killed)
# Details: 10 µM
row,Structure (SMILES),growth
1,CCOC(=O)c1[nH]c(C)c(C(=O)O)c1C,107%
2,O=C(c1ccccc1)C1CCC1,103%
3,CCCC[P+](c1ccccc1)(c1ccccc1)c1ccccc1,64.5%
4,O=C(O)[C@@H]1[C@H]2C[C@H]3c4[nH]c5ccccc5c4CCN3C[C@@H]2CC[C@@H]1O,100%
5,O=[N+]([O-])c1ccc(N=Nc2ccc(O)c3ccccc23)cc1,34%
6,COC(=O)c1ccc(NC(=O)CCl)cc1,76.6%
7,NC(=S)CN1CCOCC1,103%
8,COc1ccccc1NC(=O)c1cc2cc(Br)ccc2cc1O,10.9%
9,CCCCN(CCCC)CCCO,120%
10,CC1(c2ccccc2)NC(=O)NC1=O (configuration not stated),115%
11,Cc1cc(C)c(N)c(S(=O)(=O)O)c1,111%
12,CN(C)C(C)(C)CC(C)(C)C,101%
13,COc1cc2c3cc1Oc1c(OC)c(OC)cc4c1C(Cc1ccc(O)c(c1)Oc1ccc(cc1)CC3N(C)CC2)N(C)CC4 (configuration not stated),-46.8% (active)
14,COc1ccccc1C1OC2=Nc3cc(C)c(C)cc3NC2C1=O (configuration not stated),73.9%
15,COc1cc(C(N)=O)cc(OC)c1OC,109%
16,COc1cc(C(=O)NC(=S)Nc2ccc3ccccc3c2)cc(OC)c1OC,74%
17,O=C1C=CC(=O)N1c1ccc(I)cc1Cl,107%

row,Structure (SMILES),growth
1,NC(C(=O)O)c1ccc([N+](=O)[O-])cc1 (configuration not stated),109%
2,CC1=CC(C)(C)NC(=S)N1c1ccc(S(=O)(=O)O)c2cccc(S(=O)(=O)O)c12,95.2%
3,C=CCNC(=O)c1ccc(OC)cc1,126%
4,CCC(O)CC(CC)CO (configuration not stated),110%
5,CSc1[nH]c(=O)ncc1F,102%
6,O=[N+]([O-])c1ccc(Cl)c(S(=O)(=O)O)c1,107%
7,CCOC(=O)c1cc(/C=C/c2ccc(Cl)cc2Cl)on1,-13.6% (active)
8,O=C1C=CC2=C3c4cc(O)c(O)cc4CC3(O)COC2=C1O (configuration not stated),101%
9,O=C(N/N=C\c1cc(Br)cc(Br)c1O)N/N=C/c1cc(Br)cc(Br)c1O,56.3%
10,O=S(=O)(O)C(Nc1ccccc1)c1ccccc1 (configuration not stated),102%
11,CCC(=O)Oc1ccc(OC)cc1,102%
12,Cc1cc(N2CCC(N3CCCC3)CC2)nc(/N=C(\N)Nc2ccc(Cl)c(Cl)c2)n1,-56% (active)
13,O=c1[nH]nc(SC2CCCCC2)c(=O)[nH]1,98.6%
14,C=CC(=O)OCCCCCCCC,103%
15,Cc1cc(=O)cc(C)n1-c1ccccc1,107%
16,COc1ccccc1NC(=O)C1=C(C)NC(C)=C(C(=O)Nc2ccccc2OC)C1c1cccc([N+](=O)[O-])c1,88%
17,Cc1nc2ccccc2c(C(=O)O)c1O,110%

# Test system: MCF7 breast
# Assay: as above
# Details: 10 µM unless noted
row,Structure (SMILES),growth
1,CCOC(=O)c1[nH]c(C)c(C(=O)O)c1C,78.9%
2,O=C(c1ccccc1)C1CCC1,71.5%
3,CCOc1ccc(/C=N/N=C(N)N)cc1OCC,82.3%
4,CCCC[P+](c1ccccc1)(c1ccccc1)c1ccccc1,24.1%
5,O=C(O)[C@@H]1[C@H]2C[C@H]3c4[nH]c5ccccc5c4CCN3C[C@@H]2CC[C@@H]1O,103%
6,O=[N+]([O-])c1ccc(N=Nc2ccc(O)c3ccccc23)cc1,19.5%
7,COC(=O)c1ccc(NC(=O)CCl)cc1,58.3%
8,COc1ccccc1NC(=O)c1cc2cc(Br)ccc2cc1O,-2.37% (active)
9,CCCCN(CCCC)CCCO,96.7%
10,Cc1cc(C)c(N)c(S(=O)(=O)O)c1,92.1%
11,CN(C)C(C)(C)CC(C)(C)C,101%
12,Cc1c(C(=O)O)c(=O)n(-c2ccccc2)n1C,112%
13,COc1ccccc1C1OC2=Nc3cc(C)c(C)cc3NC2C1=O (configuration not stated),56.8%
14,COc1cc(C(N)=O)cc(OC)c1OC,105%
15,COc1cc(C(=O)NC(=S)Nc2ccc3ccccc3c2)cc(OC)c1OC,93.2%
16,O=C1C=CC(=O)N1c1ccc(I)cc1Cl,98.1%
17,NC(C(=O)O)c1ccc([N+](=O)[O-])cc1 (configuration not stated),95.3%

row,Structure (SMILES),growth
1,CC1=CC(C)(C)NC(=S)N1c1ccc(S(=O)(=O)O)c2cccc(S(=O)(=O)O)c12,108%
2,C=CCNC(=O)c1ccc(OC)cc1,95.2%
3,CSc1[nH]c(=O)ncc1F,96%
4,O=[N+]([O-])c1ccc(Cl)c(S(=O)(=O)O)c1,98.4%
5,CCOC(=O)c1cc(/C=C/c2ccc(Cl)cc2Cl)on1,0.711% (active)
6,O=C1C=CC2=C3c4cc(O)c(O)cc4CC3(O)COC2=C1O (configuration not stated),98.1%
7,O=C(N/N=C\c1cc(Br)cc(Br)c1O)N/N=C/c1cc(Br)cc(Br)c1O,52.1%
8,O=S(=O)(O)C(Nc1ccccc1)c1ccccc1 (configuration not stated),98.5%
9,CCC(=O)Oc1ccc(OC)cc1,102%
10,OCc1cccc2ccccc12,96.3%
11,Cc1cc(N2CCC(N3CCCC3)CC2)nc(/N=C(\N)Nc2ccc(Cl)c(Cl)c2)n1,-44.7% (active)
12,O=c1[nH]nc(SC2CCCCC2)c(=O)[nH]1,97.5%
13,C=CC(=O)OCCCCCCCC,95.3%
14,Cc1cc(=O)cc(C)n1-c1ccccc1,94.4%
15,COc1ccccc1NC(=O)C1=C(C)NC(C)=C(C(=O)Nc2ccccc2OC)C1c1cccc([N+](=O)[O-])c1,47.8%
16,Cc1nc2ccccc2c(C(=O)O)c1O,103%
